Measured values from PubChem BioAssay (EPA / NIEHS).
Calls of active or inactive are those of the source. The calls were made as follows: active = hit-call score of the fitted dose curve at least 0.9, where 1 is the maximum; inactive = score below 0.9.

Key:
[1] = ATG_E_Box_CIS: Attagene CIS-FACTORIAL HepG2 Assay for human Enhancer Box (E-box) (AID 2282936); conditions: HepG2 E-box cis-reporter transcription, actives raise or lower the signal
Method in brief: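 Fluorescent reporter fragments separated by capillary electrophoresis gave the signal; mRNA came from HepG2 cells transfected with cis-element reporters and treated 24 h. Curves fitted bidirectionally relative to DMSO controls.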

[2] = ATG_M_61_CIS: Attagene CIS-FACTORIAL HepG2 Assay for M61 Transcription Factor (Internal Marker) (AID 2282937); conditions: HepG2 Attagene CIS-FACTORIAL M61 internal marker reporter; actives raise or lower the signal
Method in brief: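 HepG2 cells transiently transfected with cis-element-driven multiple reporter transcription units, dosed for 24 h. Reporter mRNA measured by RT-PCR, 6-FAM primer-extension labelling, HpaI digestion and capillary electrophoresis; bidirectional fit versus DMSO baseline.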

[3] = ATG_EGR_CIS: Attagene CIS-FACTORIAL HepG2 Assay for human Early Growth Response 1 (EGR1) (AID 2282938); conditions: HepG2 Attagene CIS-FACTORIAL EGR reporter mRNA; actives raise or lower the signal
Method in brief: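 HepG2 cells transiently transfected with cis-promoter-driven multiplexed reporter transcription units; reporter mRNA measured 24 h after compound dosing by RT-PCR, 6-FAM primer extension, HpaI digestion and capillary electrophoresis. Bidirectional fit versus DMSO baseline.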

[4] = ATG_Ets_CIS: Attagene CIS-FACTORIAL HepG2 Assay for human Erythroblast Transformation Specific (ETS) (AID 2282941); conditions: HepG2 ETS cis-reporter transcription, actives raise or lower the signal
Method in brief: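 Endogenous transcription factor activity read as reporter mRNA via RT-PCR and capillary electrophoresis, with gain or loss fitted bidirectionally against DMSO. Human HepG2 liver cells, transiently transfected CIS reporter constructs, 24 h exposure.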

[5] = molecular target: Hepatocyte nuclear factor 3-beta (Homo sapiens) (UniProt Q9Y261); assay: ATG_FoxA2_CIS: Attagene CIS-FACTORIAL HepG2 Assay for human Forkhead box A2 (FOXA2) (AID 2282942); conditions: HepG2 cis-reporter transcription factor activity, 24 h; actives raise or lower the signal
Method in brief: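 HepG2 cells transiently transfected with multiple cis-regulated reporter transcription units, dosed for 24 h. Reporter mRNA measured by RT-PCR, 6-FAM labelling, HpaI digestion and capillary electrophoresis; bidirectional fitting against DMSO baseline.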

[6] = ATG_FoxO_CIS: Attagene CIS-FACTORIAL HepG2 Assay for human Forkhead box O (FoxO) (AID 2282943); conditions: HepG2 Attagene cis-reporter, FoxO element, mRNA; actives raise or lower the signal
Method in brief: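 Endogenous transcription factor activity read from multiplexed cis-promoter reporter transcripts in transiently transfected HepG2, 24 h after dosing. Reporter RNA measured via RT-PCR plus capillary electrophoresis of FAM-labeled products; gain or loss relative to DMSO.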

[7] = ATG_GATA_CIS: Attagene CIS-FACTORIAL HepG2 Assay for human GATA Binding Protein (AID 2282944); conditions: HepG2 GATA cis-element reporter, Attagene multiplex mRNA; actives raise or lower the signal
Method in brief: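 Read-out: fluorescent reporter mRNA fragments resolved by capillary electrophoresis after RT-PCR. Human liver HepG2 cells carried transiently transfected cis-regulated reporter constructs; chemicals incubated 24 h; gain or loss of signal fitted relative to DMSO.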

[8] = ATG_GLI_CIS: Attagene CIS-FACTORIAL HepG2 Assay for human Zinc Finger Protein GLI1 (AID 2282945); conditions: HepG2, Attagene cis-factorial reporter mRNA, GLI element; actives raise or lower the signal
Method in brief: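 Bidirectional curve fits relative to DMSO, using reporter mRNA levels from RT-PCR plus capillary electrophoresis. Cells were HepG2 transiently carrying cis-regulated reporter constructs, harvested 24 h after dosing.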

[9] = molecular target: Bile acid receptor (Homo sapiens) (UniProt Q96RI1); assay: ATG_IR1_CIS: Attagene CIS-FACTORIAL HepG2 Assay for human Nuclear Receptor Subfamily 1 Group H Member 4 (NR1H4), IR1 submotif (AID 2282946); conditions: IR1 reporter transcription, actives raise or lower the signal
Method in brief: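 HepG2 cells transiently transfected with multiplexed cis-element reporter units read endogenous transcription factor activity. After 24 h compound exposure, reporter mRNA was quantified by RT-PCR, fluorescent labelling, HpaI digestion and capillary electrophoresis; bidirectional fitting versus DMSO baseline.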

[10] = ATG_M_32_CIS: Attagene CIS-FACTORIAL HepG2 Assay for M32 Transcription Factor (Internal Marker) (AID 2282949); conditions: HepG2 Attagene cis-factorial M32 reporter, mRNA; actives raise or lower the signal;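 also: background control marker of the multiplexed CIS panel rather than a real target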
Method in brief: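 Transient MRTU transfection of HepG2; 24 h compound treatment; TriZol RNA, oligo(dT) RT, reporter PCR, 6-FAM primer extension, HpaI cut, CE. Gain/loss of signal vs DMSO.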

[11] = ATG_M_06_CIS: Attagene CIS-FACTORIAL HepG2 Assay for M06 Transcription Factor (Internal Marker) (AID 2282950); conditions: HepG2 Attagene CIS-FACTORIAL M06 internal marker reporter; actives raise or lower the signal
Method in brief: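 Terse: HepG2, transient MRTU transfection (FuGene 6), 24 h dosing; total RNA, oligo(dT) RT, PCR, FAM label, HpaI cut, capillary electrophoresis; bidirectional fit vs DMSO baseline; background-control endpoint.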

[12] = molecular target: Hepatocyte nuclear factor 6 (Homo sapiens) (UniProt Q9UBC0); assay: ATG_HNF6_CIS: Attagene CIS-FACTORIAL HepG2 Assay for human Hepatocyte Nuclear Factor 6 (HNF6) (AID 2282952); conditions: HepG2 Attagene cis-factorial HNF6 reporter transcription; actives raise or lower the signal
Method in brief: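 Activity values derive from bidirectional fitting against DMSO of reporter mRNA levels, measured by capillary electrophoresis of labelled RT-PCR products from HepG2 cells exposed 24 h.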

[13] = molecular target: Heat shock factor protein 1 (Homo sapiens) (UniProt Q00613); assay: ATG_HSE_CIS: Attagene CIS-FACTORIAL HepG2 Assay for human Heat Shock Transcription Factor 1 (HSE) (AID 2282953); conditions: HepG2 HSE cis-reporter, Attagene RNA transcription; actives raise or lower the signal
Method in brief: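 Read-out: fluorescence of reporter-specific RT-PCR fragments separated by capillary electrophoresis. HepG2 carrying transfected cis-element reporter units; 24 h dosing; activity fitted in both directions relative to DMSO baseline.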

[14] = ATG_PBREM_CIS: Attagene CIS-FACTORIAL HepG2 Assay for human Phenobarbital-responsive Enhancer Module (PBREM) (AID 2282955); conditions: HepG2 PBREM cis-reporter, Attagene multiplexed transcription; actives raise or lower the signal
Method in brief: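 HepG2 cells transiently transfected with multiple cis-regulated reporter transcription units; endogenous factor activity at the PBREM element measured as reporter mRNA 24 h after dosing, via RT-PCR and capillary electrophoresis of fluorescent fragments; bidirectional fitting versus DMSO.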

[15] = ATG_ERE_CIS: Attagene CIS-FACTORIAL HepG2 Assay for Estrogen Response Element (ERE) (AID 2282940); conditions: HepG2 ERE cis-reporter, Attagene RNA transcript; actives raise or lower the signal
Method in brief: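 Readout: reporter mRNA induction by RT-PCR, FAM-labelled primer extension, HpaI digestion and capillary electrophoresis, 24 h after dosing transfected HepG2 cells. Endogenous transcription factors act on cis-element-regulated reporters. Gain or loss fitted against DMSO.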

[16] = ATG_ISRE_CIS: Attagene CIS-FACTORIAL HepG2 Assay for human Interferon Regulatory Factor 1 (IRF1) binding to an Interferon-Stimulated Response Element (ISRE) (AID 2282948); conditions: HepG2 ISRE cis-reporter (Attagene), mRNA transcription readout; actives raise or lower the signal
Method in brief: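 Endogenous transcription factor activity read as reporter transcript abundance via RT-PCR and capillary electrophoresis. HepG2 cells transiently transfected, 24 h chemical exposure. Gain or loss fitted against DMSO baseline.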

[17] = molecular target: Hypoxia-inducible factor 1-alpha (Homo sapiens) (UniProt Q16665); assay: ATG_HIF1a_CIS: Attagene CIS-FACTORIAL HepG2 Assay for human Hypoxia Inducible Factor 1 (HIF1A) (AID 2282951); conditions: HepG2 Attagene cis-factorial HIF1a reporter transcription; actives raise or lower the signal
Method in brief: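 HepG2 cells transiently transfected with multiplexed cis-promoter reporter units; reporter mRNA read 24 h after dosing by RT-PCR, 6-FAM primer-extension labelling, HpaI digestion and capillary electrophoresis. Bidirectional fit versus DMSO baseline.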

[18] = ATG_MRE_CIS: Attagene CIS-FACTORIAL HepG2 Assay for human Metal Responsive Element (MRE) (AID 2282954); conditions: HepG2 MRE cis-reporter transcription, Attagene multiplex; actives raise or lower the signal
Method in brief: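 Multiplexed cis-reporter assay in human HepG2 liver cells, 24 h incubation with test chemical. Reporter transcripts measured by RT-PCR and capillary electrophoresis; values from bidirectional curve fitting versus DMSO.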

[19] = ATG_M_19_CIS: Attagene CIS-FACTORIAL HepG2 Assay for M19 Transcription Factor (Internal Marker) (AID 2282939); conditions: HepG2 Attagene CIS-FACTORIAL M19 internal marker reporter; actives raise or lower the signal
Method in brief: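 Readout: fluorescent reporter-transcript fragments by capillary electrophoresis after RT-PCR. Human HepG2 liver cells carried transfected MRTU constructs reporting endogenous transcription-factor activity; exposure 24 h. Gain or loss of signal fitted relative to DMSO.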

Measured: AC50

Sequence of Heat shock factor protein 1 (Homo sapiens) (Q00613 whole entry, looked up, the tested form may be a part): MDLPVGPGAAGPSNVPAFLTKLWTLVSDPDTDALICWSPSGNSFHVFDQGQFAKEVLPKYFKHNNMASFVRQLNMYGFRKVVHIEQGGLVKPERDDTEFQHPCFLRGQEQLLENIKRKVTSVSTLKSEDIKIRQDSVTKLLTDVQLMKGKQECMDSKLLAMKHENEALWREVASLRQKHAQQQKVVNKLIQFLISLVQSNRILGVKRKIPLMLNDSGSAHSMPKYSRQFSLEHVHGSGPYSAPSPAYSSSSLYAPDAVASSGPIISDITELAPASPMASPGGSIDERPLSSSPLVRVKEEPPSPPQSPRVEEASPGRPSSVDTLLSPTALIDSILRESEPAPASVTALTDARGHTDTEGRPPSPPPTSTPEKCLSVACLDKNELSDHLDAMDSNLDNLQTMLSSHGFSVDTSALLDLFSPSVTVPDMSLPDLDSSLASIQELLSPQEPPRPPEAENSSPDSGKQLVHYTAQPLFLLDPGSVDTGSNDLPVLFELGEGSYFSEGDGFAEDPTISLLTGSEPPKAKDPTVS
Sequence of Hepatocyte nuclear factor 6 (Homo sapiens) (Q9UBC0 whole entry, looked up): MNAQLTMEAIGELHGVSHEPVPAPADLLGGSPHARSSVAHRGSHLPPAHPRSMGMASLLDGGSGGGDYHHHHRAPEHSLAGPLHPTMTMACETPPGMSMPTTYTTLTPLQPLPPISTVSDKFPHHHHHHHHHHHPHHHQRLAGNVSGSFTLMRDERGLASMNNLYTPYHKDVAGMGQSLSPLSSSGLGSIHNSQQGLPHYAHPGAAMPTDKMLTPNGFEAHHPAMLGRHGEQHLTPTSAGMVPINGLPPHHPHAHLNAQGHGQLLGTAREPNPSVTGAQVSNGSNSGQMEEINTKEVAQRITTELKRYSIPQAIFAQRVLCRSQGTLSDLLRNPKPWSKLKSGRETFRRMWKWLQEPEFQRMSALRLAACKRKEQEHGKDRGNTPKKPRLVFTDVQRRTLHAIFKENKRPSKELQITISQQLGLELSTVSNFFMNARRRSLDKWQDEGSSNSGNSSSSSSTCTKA
Sequence of Bile acid receptor (Homo sapiens) (Q96RI1 whole entry, looked up): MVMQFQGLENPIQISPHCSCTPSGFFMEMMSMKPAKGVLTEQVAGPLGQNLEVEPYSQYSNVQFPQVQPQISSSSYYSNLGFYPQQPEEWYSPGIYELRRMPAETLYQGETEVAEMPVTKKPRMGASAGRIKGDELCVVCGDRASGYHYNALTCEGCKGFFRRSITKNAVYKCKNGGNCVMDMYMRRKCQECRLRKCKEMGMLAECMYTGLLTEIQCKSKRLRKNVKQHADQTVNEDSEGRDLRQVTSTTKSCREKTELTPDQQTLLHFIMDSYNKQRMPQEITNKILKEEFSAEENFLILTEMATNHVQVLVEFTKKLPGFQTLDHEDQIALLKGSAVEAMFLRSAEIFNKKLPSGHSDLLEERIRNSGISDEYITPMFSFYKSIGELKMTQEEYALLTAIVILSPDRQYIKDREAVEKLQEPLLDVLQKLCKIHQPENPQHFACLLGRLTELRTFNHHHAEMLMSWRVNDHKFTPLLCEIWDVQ
Sequence of Hepatocyte nuclear factor 3-beta (Homo sapiens) (Q9Y261 whole entry, looked up): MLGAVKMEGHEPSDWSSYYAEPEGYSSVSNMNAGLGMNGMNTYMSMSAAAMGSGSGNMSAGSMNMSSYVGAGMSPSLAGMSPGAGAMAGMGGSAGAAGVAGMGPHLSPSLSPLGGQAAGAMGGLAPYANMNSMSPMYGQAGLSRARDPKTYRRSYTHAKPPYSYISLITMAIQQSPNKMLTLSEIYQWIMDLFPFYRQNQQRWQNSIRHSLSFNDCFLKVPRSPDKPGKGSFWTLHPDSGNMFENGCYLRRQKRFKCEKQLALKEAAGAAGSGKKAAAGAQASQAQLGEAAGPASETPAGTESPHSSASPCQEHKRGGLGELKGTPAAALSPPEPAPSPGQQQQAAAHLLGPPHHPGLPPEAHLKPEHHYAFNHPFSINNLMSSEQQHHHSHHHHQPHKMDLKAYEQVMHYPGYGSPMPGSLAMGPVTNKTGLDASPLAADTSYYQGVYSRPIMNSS
Sequence of Hypoxia-inducible factor 1-alpha (Homo sapiens) (Q16665 whole entry, looked up): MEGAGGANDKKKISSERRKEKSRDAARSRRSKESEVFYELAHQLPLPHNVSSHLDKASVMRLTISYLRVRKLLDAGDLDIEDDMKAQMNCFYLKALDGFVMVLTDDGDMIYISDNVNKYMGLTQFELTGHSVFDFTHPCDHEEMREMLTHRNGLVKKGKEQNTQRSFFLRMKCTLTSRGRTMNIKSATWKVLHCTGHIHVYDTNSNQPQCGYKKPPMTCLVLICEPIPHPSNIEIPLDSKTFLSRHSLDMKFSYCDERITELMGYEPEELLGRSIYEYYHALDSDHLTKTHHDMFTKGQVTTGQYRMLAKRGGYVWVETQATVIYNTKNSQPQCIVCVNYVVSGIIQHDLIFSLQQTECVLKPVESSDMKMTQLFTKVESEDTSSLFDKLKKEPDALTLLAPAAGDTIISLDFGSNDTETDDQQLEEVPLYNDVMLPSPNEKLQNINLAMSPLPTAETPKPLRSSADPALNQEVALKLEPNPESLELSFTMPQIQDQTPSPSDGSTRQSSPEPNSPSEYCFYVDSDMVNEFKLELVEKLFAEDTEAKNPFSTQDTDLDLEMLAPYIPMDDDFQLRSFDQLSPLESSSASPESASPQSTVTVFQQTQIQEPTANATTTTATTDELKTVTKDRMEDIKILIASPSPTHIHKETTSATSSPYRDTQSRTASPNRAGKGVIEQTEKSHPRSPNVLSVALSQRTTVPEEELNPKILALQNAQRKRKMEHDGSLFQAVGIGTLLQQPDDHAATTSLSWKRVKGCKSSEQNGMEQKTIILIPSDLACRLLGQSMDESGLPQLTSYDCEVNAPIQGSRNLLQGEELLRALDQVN

Cc1cccc(Nc2ccccc2)c1
active: [3] 73.8 µM | [4] 154 µM | [9] 42.5 µM | [13] 162 µM
not listed: [15] | [16] | [17] | [18] | [19]
inactive: all other assays above

C[C@@H]1CCN(C(=O)[C@H](CCCN=C(N)N)NS(=O)(=O)c2cccc3c2NC[C@H](C)C3)[C@@H](C(=O)O)C1
not listed: [5] | [9] | [19]
inactive: all other assays above

CCOC(=O)CCc1ccccc1
not listed: [11] | [14] | [15] | [19]
inactive: all other assays above

COc1ccc(CCC(C)=O)cc1
not listed: [4] | [14] | [15]
inactive: all other assays above

COC(=O)C=C(C)CCC=C(C)C
not listed: [9] | [14] | [16] | [19]
inactive: all other assays above

CC(C)NCC(O)COc1ccc(CC(N)=O)cc1 (stereo unspecified)
not listed: [9] | [14] | [17] | [19]
inactive: all other assays above
